Source: PubChem BioAssay (Broad Institute)
PvdQ acylase: P. aeruginosa PvdQ acylase inhibition; purified PvdQ acylase, fluorescence plate reader; inhibition, % at 10 µM; hit rate 0.063% among 340,000; AID 488965; in the data active means inhibition above about 30%, passing the limit was not always enough
rRNA inh HTS: selective bacterial rRNA inhibition in E. coli; E. coli WT GFP vs humanized-ribosome RFP mutants, fluorescence, 24 h; stronger effect = lower value; DMSO median 0, no signal -100; GFP signal change (wild-type ribosome), % (test concentration not listed); hit rate 1.6% among 350,000;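 active means significant combined selectivity score with lowered wild-type GFP, culture density cut under 30%, mutant RFP and density less affected; inactive means any of these conditions unmet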
ARNT TACC3 PPI: disrupts binding between human ARNT and TACC3. inhibition, % at 9.99 µM. hit rate 0.66% among 390,000. Q9Y6A5. AlphaScreen His-ARNT PAS-B/GST-TACC3 binding, luminescence; TACC3 fragment carries E629A point mutation;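 active means mean inhibition of replicates at least 50% and at least half of replicates each reaching 50%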
F508del corr: correctors of CFTR F508del function in bronchial epithelial cells; AID 720511; CFBE cells, YFP halide quenching; stimulated with forskolin plus potentiator P3; % fluorescence drop versus neutral controls; activity (quench increase), % at 7.58 µM; hit rate 0.36% among 350,000;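 active means mean added fluorescence quench of at least 8% versus neutral control, with both replicates also reaching 8%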;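 further: cells transiently co-express mutant CFTR-F508del with the halide-sensitive YFP; corrector assay measuring rescue of mutant channel to the surface after 24 h compound exposure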
ERAP1 inh: ERAP1 (human) enzyme inhibition; Q9NZ08; inhibition, % at 10.7 µM; hit rate 0.15% among 340,000; recombinant ERAP1, Leu-AMC fluorescence, 60 min; AID 652197;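 active means mean replicate inhibition of at least 30%, or all replicates individually reaching that 30% level; inactive means mean below 30% and not every replicate reaching it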
Target sequence (Q9NZ08 whole entry, looked up): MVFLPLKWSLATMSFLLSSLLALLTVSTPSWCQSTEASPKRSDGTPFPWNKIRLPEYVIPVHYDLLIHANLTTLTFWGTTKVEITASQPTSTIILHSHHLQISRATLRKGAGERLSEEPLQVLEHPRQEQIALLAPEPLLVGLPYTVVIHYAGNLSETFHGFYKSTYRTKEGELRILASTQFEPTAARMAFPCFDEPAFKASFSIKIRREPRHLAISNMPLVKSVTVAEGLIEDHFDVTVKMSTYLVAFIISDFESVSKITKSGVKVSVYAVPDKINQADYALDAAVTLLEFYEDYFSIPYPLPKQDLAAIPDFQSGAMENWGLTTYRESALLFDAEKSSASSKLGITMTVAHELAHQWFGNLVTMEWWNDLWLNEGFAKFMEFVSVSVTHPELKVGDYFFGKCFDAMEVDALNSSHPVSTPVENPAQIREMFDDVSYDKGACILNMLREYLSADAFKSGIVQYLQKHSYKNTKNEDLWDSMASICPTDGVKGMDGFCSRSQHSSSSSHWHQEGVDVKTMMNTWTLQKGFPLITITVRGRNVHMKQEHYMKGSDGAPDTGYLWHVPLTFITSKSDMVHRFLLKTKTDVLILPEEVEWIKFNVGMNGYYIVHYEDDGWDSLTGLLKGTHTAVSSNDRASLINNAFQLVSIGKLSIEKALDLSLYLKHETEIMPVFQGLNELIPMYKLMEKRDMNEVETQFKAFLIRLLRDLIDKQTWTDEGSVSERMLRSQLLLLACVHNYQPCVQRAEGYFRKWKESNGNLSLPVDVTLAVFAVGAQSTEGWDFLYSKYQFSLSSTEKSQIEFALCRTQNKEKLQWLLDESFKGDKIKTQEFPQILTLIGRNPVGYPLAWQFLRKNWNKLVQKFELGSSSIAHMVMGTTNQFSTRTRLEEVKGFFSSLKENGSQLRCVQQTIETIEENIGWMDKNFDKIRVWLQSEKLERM
Each line names hits and unclear results; the compound was inactive in the other large screens. In the library only some 2.1% were active in any assay of this set; here they are far more common.

COc1ccccc1NC(=O)CC1SC(=N)N(c2ccccc2)C1=O (stereo not given)	none
COc1ccc(CN(CC(O)COCc2ccccc2)S(=O)(=O)c2ccccc2Br)cc1OC (stereo not given)	rRNA inh HTS -21
C[C@@H]1CN([C@H](C)CO)C(=O)c2cc(NC(=O)Cc3ccccc3)ccc2O[C@H]1CN(C)S(C)(=O)=O	none (no result: PvdQ acylase)
O=[N+]([O-])c1cc(Cl)c(O)c2ncccc12	ARNT TACC3 PPI 57.1
O=C1CC[C@@H](O)CCN1CC[C@H](Sc1ccccc1)c1ccccc1	rRNA inh HTS -30.7
COc1cccc(OCCNS(=O)(=O)c2ccccc2[N+](=O)[O-])c1	rRNA inh HTS -22
C[C@H](CO)N1C[C@H](C)[C@H](CN(C)C(=O)c2ccccc2)OCCCC[C@H](C)Oc2ccc(NC(=O)c3ccccc3)cc2C1=O	none (no result: PvdQ acylase)
CC(=O)Nc1ccccc1OCCOc1ccc(Br)cc1	none
NNC(=O)c1csc(Cc2c(Cl)sc3ccc(Cl)cc23)n1	rRNA inh HTS -30.8
COC1C(CO)OC(n2c3c(Cl)cccc3c3c4c(c5c6cccc(Cl)c6[nH]c5c32)C(=O)NC4=O)C(O)C1O (stereo not given)	F508del corr 9.8
COc1cc(/C=C2/C(=O)N(c3ccc(Br)cc3)N=C2C)cc(OC)c1OC	none (no result: F508del corr)
CS(=O)(=O)Nc1ccc2c(c1)[C@@H]1C[C@@H](CC(=O)NCc3cccnc3)O[C@@H](CO)[C@@H]1O2	none (no result: PvdQ acylase)
C[C@H](CO)N1C[C@H](C)[C@@H](CN(C)C(=O)NC2CCCCC2)Oc2cc(C#Cc3ccc(F)cc3)ccc2S1(=O)=O	F508del corr 8.5 (no result: PvdQ acylase)
O=C(CCCN1C(=O)/C(=C\c2cccs2)SC1=S)Nc1cccc(C(=O)O)c1	none
Cc1cc(C(=O)N/N=C/c2ccc(-c3ccc([N+](=O)[O-])cc3Cl)o2)n[nH]1	rRNA inh HTS -32
CCOC(=O)c1ccc(-c2c(-c3ccc(OC)cc3)oc(=O)c3cc(OC)c(OC)cc23)cc1F	none
O=C(COc1ccc(Cl)cc1)NCCCn1ccnc1	ARNT TACC3 PPI 47 (no result: rRNA inh HTS, F508del corr, ERAP1 inh)
O=C(COC(=O)/C=C/c1ccc(Cl)cc1)Nc1cccc(S(=O)(=O)NC2=NCCCCC2)c1	rRNA inh HTS -20
Clc1cc2cccnc2c2ncccc12	ARNT TACC3 PPI 106.3
CC(=O)Nc1ccc(-c2csc(NC(=O)CCNC(=O)c3ccco3)n2)cc1	none (no result: ARNT TACC3 PPI)
O=C(C1CCC1)N1CC(=O)N2[C@H](CO)[C@H](c3ccc(-c4ccccc4F)cc3)[C@H]2C1	none (no result: PvdQ acylase, ARNT TACC3 PPI)
O=C(CN1CCOCC1)N1CCCCN2[C@H](CO)[C@@H](c3ccc(-c4ccccc4F)cc3)[C@@H]2C1	none (no result: PvdQ acylase)
C[C@@H]1CCCCO[C@@H](CN(C)Cc2ccncc2)[C@@H](C)CN([C@@H](C)CO)C(=O)c2cc(NS(C)(=O)=O)ccc2O1	none (no result: PvdQ acylase, ARNT TACC3 PPI, ERAP1 inh)
COCCN(C(=O)c1c(C)noc1C)c1c(N)n(CC(C)C)c(=O)[nH]c1=O	ERAP1 inh 83
COc1ccc(/C=C/C(=O)Nc2cccc(F)c2)cc1S(=O)(=O)N1CCOCC1	rRNA inh HTS -27
COc1ccc(Nc2nc(C(=O)N3CCc4cc(OC)c(OC)cc4C3)cs2)cc1	rRNA inh HTS -39
Cc1ccc2nc(C3CCN(S(=O)(=O)c4ccc5ccccc5c4)CC3)[nH]c2c1	rRNA inh HTS -29 (no result: F508del corr)
COc1ccc(OCC(=O)NCCCn2ccnc2)cc1	none
CC1CC(CC(=O)Nc2nc(-c3ccccc3)cs2)C(=O)O1 (stereo not given)	rRNA inh HTS -24
O=C(C[C@@H]1CC[C@@H](NC(=O)NC2CCCCC2)[C@H](CO)O1)NCc1ccccc1	none (no result: PvdQ acylase)
Cc1ccc(OCC(=O)Nc2ccc(S(=O)(=O)N(C)C3CCN(C)CC3)cc2)c(C)c1	ERAP1 inh 90
COc1ccccc1N(CC(=O)Nc1ccccc1)S(=O)(=O)c1cccs1	none
O=C(Nc1nnc(-c2ccccc2Cl)o1)c1cccnc1	ARNT TACC3 PPI 54 (no result: rRNA inh HTS, F508del corr, ERAP1 inh)
CO[C@H]1CN(C)C(=O)c2cc(NC(=O)NC3CCCCC3)ccc2OC[C@@H](C)N(C)C[C@@H]1C	none (no result: PvdQ acylase)
COc1ccc(NC(=O)Nc2ccc3c(c2)C(=O)N([C@@H](C)CO)C[C@@H](C)[C@H](CN(C)S(=O)(=O)c2ccccc2)OCCCC[C@H](C)O3)cc1	none (no result: PvdQ acylase)
O=C(CC1CC1)N1[C@H](CO)[C@@H](c2ccccc2)C12CN(Cc1cccnc1)C2	none (no result: PvdQ acylase, ARNT TACC3 PPI)
CCOC(=O)CN(C(=O)CSc1nnc(CNc2ccc(C)cc2C)o1)c1ccccc1	rRNA inh HTS -23 (no result: F508del corr)
CN1c2ccc(C#Cc3cccnc3)cc2[C@@H]2[C@@H](CCN2S(=O)(=O)c2ccccc2F)[C@H]1CO	none (no result: PvdQ acylase)
CCCCC(=O)NC(c1ccc(OC)cc1)c1ccc2cccnc2c1O (stereo not given)	none (no result: PvdQ acylase, ARNT TACC3 PPI)
CC(=O)N1CCC(=NNc2ncc(C(F)(F)F)cc2Cl)CC1	ARNT TACC3 PPI 48 (no result: ERAP1 inh)
CCCC(=O)NC1=C(Cl)C(=O)c2ccccc2C1=O	ARNT TACC3 PPI 25, F508del corr 45 (no result: rRNA inh HTS)
C[C@@H]1CN([C@@H](C)CO)S(=O)(=O)c2ccc(-c3ccccc3)cc2O[C@@H]1CN(C)C(=O)C1CCC1	none (no result: PvdQ acylase, ARNT TACC3 PPI, ERAP1 inh)
O=C(Nc1ccc2c(c1)OCCO2)C1CCN(S(=O)(=O)c2ccc3c(c2)OCCO3)CC1	rRNA inh HTS -31.8 (no result: F508del corr)
CC(C)CC(=NNC(=O)c1ccncc1)c1cc(Cl)ccc1O	F508del corr 16
O=C(C[C@H]1C[C@@H]2c3cc(NC(=O)Nc4ccc(C(F)(F)F)cc4)ccc3O[C@@H]2[C@H](CO)O1)NCc1ccccn1	none (no result: PvdQ acylase)
COc1cc2c(cc1OC)CN(C(=O)[C@H]1[C@@H]3C(=O)O[C@@H](c4ccccc4)[C@@H](c4ccccc4)N3[C@@H](c3ccccc3OCCO)[C@]13C(=O)Nc1ccc(C#CC4(O)CCCCCC4)cc13)CC2	none (no result: PvdQ acylase, rRNA inh HTS)
C[C@@H]1CCCCO[C@@H](CN(C)C)[C@H](C)CN([C@@H](C)CO)C(=O)c2cc(NS(=O)(=O)c3ccccc3)ccc2O1	none (no result: PvdQ acylase)
CC(=NNc1nc2ccccc2s1)c1ncccn1	ARNT TACC3 PPI 63.4 (no result: rRNA inh HTS)
COc1ccccc1-c1nc(SCC(=O)Nc2ccccc2F)n[nH]1	rRNA inh HTS -27
Cc1ccccc1/C=N/N1C(=O)CSC1=S	ARNT TACC3 PPI 39
O=[N+]([O-])c1ccc(O)c2ncccc12	ARNT TACC3 PPI 55.6 (no result: rRNA inh HTS)
N#Cc1ccc(OCC(=O)NCCCn2ccnc2)cc1	ARNT TACC3 PPI 69
O=C(CSc1n[nH]c(-c2ccccn2)n1)Nc1ccccc1F	ARNT TACC3 PPI 54
Cc1noc(C)c1NC(=O)Nc1ccc2c(c1)C(=O)N([C@H](C)CO)C[C@H](C)[C@@H](CN(C)C(=O)Nc1ccccc1)OCCCC[C@H](C)O2	none (no result: PvdQ acylase)
CC(=O)N(C)C[C@H]1Oc2cc(-c3ccccc3C)ccc2S(=O)(=O)N([C@@H](C)CO)C[C@@H]1C	none (no result: PvdQ acylase)
O=C(CCNC(=O)c1ccco1)Nc1nc(-c2ccccc2)cs1	F508del corr 8.8 (no result: PvdQ acylase, ARNT TACC3 PPI)
COc1cccc2sc(N(CCCN(C)C)C(=O)c3ccc(S(=O)(=O)N4CCc5ccccc5C4)cc3)nc12	none
O=C(CCN1CCCCC1)N[C@H]1CC[C@@H](CCNS(=O)(=O)c2ccc(Cl)cc2)O[C@@H]1CO	none (no result: PvdQ acylase)
Cc1noc(C)c1S(=O)(=O)Nc1ccc2c(c1)CC(=O)N([C@H](C)CO)C[C@H](C)[C@@H](CN(C)Cc1ccc3c(c1)OCO3)O2	none (no result: PvdQ acylase, ARNT TACC3 PPI)
